Assay results reported in PubChem BioAssay (NCI).
The panel holds about 83,000 compounds, 20% with a hit somewhere; the sample as a whole holds those more often.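 The endpoint reported here, percent growth, reads 100 for growth as untreated, 0 for no net growth and -100 for all cells dead.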 Unmarked numbers belong to inactive results. The source made the active and inactive calls. The calls were made as follows: active = growth percent below 10; inactive = the rest. Where a SMILES comes first, the peptide text is derived from it. [ ]: non-standard residue; d: D form. ξ: configuration not given here. ξD = NC(CC(=O)O)C(=O)O

Legend:
Assay in all cases: NCI-60 one-dose screen, 48 h (100 = growth as untreated, 0 = no growth, -100 = all killed)
HCT-15 colon = conditions: 10 µM unless noted
HT29 colon = conditions: 10 µM unless noted
SNB-75 CNS = conditions: 10 µM unless noted
U251 CNS = conditions: 10 µM unless noted
PC-3 prostate = conditions: 10 µM unless noted
UACC-62 melanoma = conditions: 10 µM unless noted
LOX IMVI melanoma = conditions: 10 µM
SK-MEL-28 melanoma = conditions: 10 µM unless noted
SK-MEL-2 melanoma = conditions: 10 µM unless noted
EKVX NSCLC = conditions: 10 µM unless noted
SN12C renal = conditions: 10 µM unless noted
ACHN renal = conditions: 10 µM unless noted
CAKI-1 renal = conditions: 10 µM unless noted
A498 renal = conditions: 10 µM unless noted
CCRF-CEM leukemia = conditions: 10 µM unless noted
MOLT-4 leukemia = conditions: 10 µM unless noted
SNB-19 CNS = conditions: 10 µM unless noted
SK-MEL-5 melanoma = conditions: 10 µM unless noted
UO-31 renal = conditions: 10 µM unless noted
TK-10 renal = conditions: 10 µM unless noted

| Structure (SMILES) | growth (HCT-15 colon) | growth (HT29 colon) | growth (SNB-75 CNS) | growth (U251 CNS) | growth (PC-3 prostate) | growth (UACC-62 melanoma) | growth (LOX IMVI melanoma) | growth (SK-MEL-28 melanoma) | growth (SK-MEL-2 melanoma) | growth (EKVX NSCLC) | growth (SN12C renal) | growth (ACHN renal) | growth (CAKI-1 renal) | growth (A498 renal) | growth (CCRF-CEM leukemia) | growth (MOLT-4 leukemia) | growth (SNB-19 CNS) | growth (SK-MEL-5 melanoma) | growth (UO-31 renal) | growth (TK-10 renal) |
| --- | --- | --- | --- | --- | --- | --- | --- | --- | --- | --- | --- | --- | --- | --- | --- | --- | --- | --- | --- | --- |
| NCC(=O)NC(CC(=O)O)C(=O)O (stereo not given) (H-Gly-[ξD]-OH) | 105% | 98.2% | 98.6% | 103% | 86.7% | 91.4% | 103% | 104% | 111% | 94.7% | 99% | 106% | 89.8% | 105% | 79.3% | 109% |  |  |  |  |
| C/C(=N\NC(=S)N1CC2CCC(CC2)C1)c1ccccn1 | 18.4% | 6.46% (active) |  | 5.52% (active) | -4.47% (active) |  | 4.04% (active) | 37.9% | 13.7% | -6.66% (active) | 4.27% (active) |  | 0.118% (active) | -12.4% (active) | 3.63% (active) | 3.87% (active) | 11.7% | -68.3% (active) | -8.11% (active) | 21.6% |
| Oc1ccc2ccccc2c1N=Nc1nccs1 | 24% | 34.7% |  | 4.79% (active) | 35.4% | 0.0083% (active) | 5.25% (active) | 38.1% | 153% | -9.54% (active) | 34.4% | 10.3% | -31.1% (active) | 136% | -7.19% (active) | -4.26% (active) | 74.2% |  | 59.3% | -14% (active) |
| CN(C)CCSC1=Nc2ccc(Cl)cc2C(c2ccccc2Cl)N(C)C1 (stereo not given) | 62.5% | 50.9% | 11.9% | 71.2% | 48.5% |  |  | 70.9% | 81.8% | 81% | 63.8% | 74.2% | 20.5% | 127% | 85.2% | 79.2% |  | 68.7% | 24.5% | 64.9% |
| O=C/C=C/c1ccc([N+](=O)[O-])cc1 | 105% | 97.6% |  | 95.5% | 98.7% | 98.2% | 83.8% | 113% | 103% |  | 102% | 112% | 100% | 78.6% | 87.6% | 82.1% | 95.3% | 102% | 84.2% | 99.9% |
| NC(CS/C(Cl)=C/Cl)C(=O)O (stereo not given) | 85.5% | 86.8% | 103% | 84.7% | 64.1% | 77.4% | -57.3% (active) | 73% | 53.7% | 81.4% | 87% | 95.2% | 89.6% | -60% (active) | 66.5% | 97.1% |  |  | 82.6% | 117% |
| CC12CCC(O)CC1=CCC1C2CCC2(C)C3=NN=CC3CC12 (stereo not given) | 95.1% | 99% | 93.7% | 101% | 103% | 92.5% | 100% | 103% | 118% | 81.9% | 105% | 97.7% | 127% | 124% | 91% | 83.8% |  |  | 105% | 108% |
| CN(Cc1ccccc1)c1ccc(SC#N)cc1 | 71.8% | 52.3% | 81.3% | 73.4% | 27.4% | 97% | 45% | 101% | 98.4% |  | 103% |  | 98.9% | 93% | 10.8% | 55.4% |  |  |  | 95.8% |
| Nc1cccc2cccc([N+](=O)[O-])c12 | 105% | 106% |  | 101% | 103% | 98.9% | 105% | 96.4% | 98.3% | 120% | 107% | 116% | 107% | 104% | 102% |  | 102% |  | 74.7% | 109% |
| CCCCCCCCC(=O)OCCCC(CCC(CCC1CCCO1)OC(=O)CCCCCCCC)OC(=O)CCCCCCCC (stereo not given) | 103% | 93% | 93.8% |  | 85.1% | 88.2% | 98.6% | 102% | 103% | 94.1% |  | 107% | 93.3% | 110% | 87.6% | 117% |  | 102% |  | 87.9% |
| O=C(C[P+](c1ccccc1)(c1ccccc1)c1ccccc1)c1ccccc1 | 97.5% | 87.4% |  | 96.7% | 74.7% | 79.5% | 70.6% | 109% |  | 88.5% | 87.9% | 94.3% | 84.5% | 79.8% | 90.5% | 92.3% | 94.4% | 104% | 71.8% | 94.4% |
| O=C1C(=O)c2cccnc2-c2ncccc21 | -20.5% (active) |  | -13.3% (active) | -91.5% (active) | -24.5% (active) |  | -83.8% (active) | -9.12% (active) | -11.1% (active) | -49.7% (active) | -14.3% (active) | -69.4% (active) | -29.4% (active) | -39.4% (active) | -32.6% (active) | -45.1% (active) | 0.441% (active) | -100% (active) | -71.3% (active) | -24% (active) |
| O=[N+]([O-])c1ccc(C2N(Cc3ccc(Cl)cc3)CCN2Cc2ccc(Cl)cc2)cc1 | 84.9% |  | 74.1% | 87.6% | 82.3% | 102% | 96.9% | 96.3% | 101% |  |  | 81.6% | 72.7% | 88.4% | 83.5% | 80.3% | 96.7% | 88.8% | 48.5% |  |
| C(=N\Nc1ccc2ccccc2n1)/c1ccccn1 | 28.5% | 32.1% |  | 10.1% |  |  | 15.1% | 32.9% | 39.5% | 20.7% | 17.7% | 7.28% (active) | 2.92% (active) | 26.7% | 16.9% | 6.6% (active) | 21.3% |  | -29.8% (active) | 48% |
| COc1cc(NC(=O)C2=C(C)NC(C)=C(C(=O)Nc3cc(OC)c(Cl)cc3OC)C2c2cccc([N+](=O)[O-])c2)c(OC)cc1Cl | 14.3% | 40.6% |  | 31.6% | 16.8% | 27.6% | 22.8% | 24.4% | 10.2% | 28.7% |  | 29.2% | 21.4% | 75.3% | 12.3% | 10.3% |  | -5.53% (active) |  | 70.6% |
| C[n+]1ccccc1C[n+]1ccccc1 | 110% | 103% |  | 109% |  | 105% | 114% | 98.3% | 94.4% | 113% | 105% | 112% | 114% | 109% | 92.7% | 83.6% |  | 105% | 90.5% |  |
| O=[N+]([O-])c1ccc(C(Br)c2ccc([N+](=O)[O-])cc2)cc1 | 57.8% | 72.7% |  |  | 61.8% | 79.5% | -40.1% (active) | 105% | 97.6% | 109% | 54.9% |  | 92.2% | 101% | 16.3% | 12.5% | 106% | 68.1% | 47.4% | 97.5% |
| N=C(N)Sc1cccc[n+]1[O-] | 32.8% |  | 61.5% | 41.5% | 38.1% | 23.2% | -30.9% (active) | 26.1% | 59% | 47.7% | 101% | 48.6% | 79.5% | 81.7% | -8.85% (active) | 12.7% | 59% | 56.2% | 36.1% |  |
